# Structures can show the parent of a compound that is named as a salt. ± gives the uncertainty stated by the source.
# System: Candida albicans SNY425 biofilm
# Assay: biofilm OD600 with compound plus antifungal (OD600 (absorbance)); higher = more biofilm remaining
# [1] = assay detail: disruption of 24-h mature biofilm (compound + antifungal for a second 24 h)
# [2] = assay detail: sustained inhibition (compound + antifungal during 90-min adherence and 24-h growth)
Structure (SMILES),biofilm OD600 [1],biofilm OD600 [2]
CC(C)(C)NC(=O)[C@@H]1C[C@@H]2CCCC[C@@H]2CN1C[C@@H](O)[C@H](Cc1ccccc1)NC(=O)[C@H](CC(N)=O)NC(=O)c1ccc2ccccc2n1 [saquinavir] + OC(Cn1cncn1)(Cn1cncn1)c1ccc(F)cc1F [fluconazole] (first compound 12.5 µM),0.255 ± 0.0074,0.112 ± 0.009
CCC[C@@]1(CCc2ccccc2)CC(O)=C([C@H](CC)c2cccc(NS(=O)(=O)c3ccc(C(F)(F)F)cn3)c2)C(=O)O1 [tipranavir] + CC[C@H](C)C[C@H](C)CCCCCCCCC(=O)N[C@H]1C[C@@H](O)[C@@H](NCCN)NC(=O)[C@@H]2[C@@H](O)CCN2C(=O)[C@H]([C@H](O)CCN)NC(=O)[C@H]([C@H](O)[C@@H](O)c2ccc(O)cc2)NC(=O)[C@@H]2C[C@@H](O)CN2C(=O)[C@H]([C@@H](C)O)NC1=O [caspofungin] (first compound 12.5 µM),0.268 ± 0.011,0.192 ± 0.0071
O=C(NCCCCN1CCOCC1)c1cc2ccccc2o1 + CC[C@H](C)C[C@H](C)CCCCCCCCC(=O)N[C@H]1C[C@@H](O)[C@@H](NCCN)NC(=O)[C@@H]2[C@@H](O)CCN2C(=O)[C@H]([C@H](O)CCN)NC(=O)[C@H]([C@H](O)[C@@H](O)c2ccc(O)cc2)NC(=O)[C@@H]2C[C@@H](O)CN2C(=O)[C@H]([C@@H](C)O)NC1=O [caspofungin] (first compound 12.5 µM),0.251 ± 0.014,0.202 ± 0.01
NCC1CCC(C(=O)N[C@@H](Cc2ccccc2)C(=O)Nc2ccc(CC(=O)O)cc2)CC1 (stereo partly drawn) + OC(Cn1cncn1)(Cn1cncn1)c1ccc(F)cc1F [fluconazole] (first compound 12.5 µM),0.251 ± 0.0096,0.13 ± 0.018
"O=c1oc(Cl)c(Cl)c2ccccc12 [3,4-Dichloroisocoumarin] + C[C@@H]1[C@H](O)[C@@H](C)/C=C/C=C/C=C/C=C/C=C/C=C/C=C/[C@H](O[C@@H]2O[C@H](C)[C@@H](O)[C@H](N)[C@@H]2O)C[C@@H]2O[C@](O)(C[C@@H](O)C[C@@H](O)[C@H](O)CC[C@@H](O)C[C@@H](O)CC(=O)O[C@H]1C)C[C@H](O)[C@H]2C(=O)O [amphotericin B] (first compound 12.5 µM)",0.252 ± 0.013,0.196 ± 0.0087
"Nc1ccc(CC(CC(=O)O)C(=O)O)cc1 [4-Amino-D, L-benzylsuccinic acid] + OC(Cn1cncn1)(Cn1cncn1)c1ccc(F)cc1F [fluconazole] (first compound 12.5 µM)",0.291 ± 0.009,0.12 ± 0.0067
CC(C)(C)NC(=O)[C@@H]1CN(Cc2cccnc2)CCN1C[C@@H](O)C[C@@H](Cc1ccccc1)C(=O)N[C@H]1c2ccccc2C[C@H]1O [indinavir] + CC[C@H](C)C[C@H](C)CCCCCCCCC(=O)N[C@H]1C[C@@H](O)[C@@H](NCCN)NC(=O)[C@@H]2[C@@H](O)CCN2C(=O)[C@H]([C@H](O)CCN)NC(=O)[C@H]([C@H](O)[C@@H](O)c2ccc(O)cc2)NC(=O)[C@@H]2C[C@@H](O)CN2C(=O)[C@H]([C@@H](C)O)NC1=O [caspofungin] (first compound 12.5 µM),0.227 ± 0.0078,0.207 ± 0.011
CCOC(=O)[C@H](CCc1ccccc1)N[C@@H](C)C(=O)N1CCC[C@H]1C(=O)O [Enalapril] + C[C@@H]1[C@H](O)[C@@H](C)/C=C/C=C/C=C/C=C/C=C/C=C/C=C/[C@H](O[C@@H]2O[C@H](C)[C@@H](O)[C@H](N)[C@@H]2O)C[C@@H]2O[C@](O)(C[C@@H](O)C[C@@H](O)[C@H](O)CC[C@@H](O)C[C@@H](O)CC(=O)O[C@H]1C)C[C@H](O)[C@H]2C(=O)O [amphotericin B] (first compound 12.5 µM),0.279 ± 0.0057,0.197 ± 0.023
CCOC(=O)c1ccc(OC(=O)CCCCCNC(=N)N)cc1 [Gabexate mesylate] + CC[C@H](C)C[C@H](C)CCCCCCCCC(=O)N[C@H]1C[C@@H](O)[C@@H](NCCN)NC(=O)[C@@H]2[C@@H](O)CCN2C(=O)[C@H]([C@H](O)CCN)NC(=O)[C@H]([C@H](O)[C@@H](O)c2ccc(O)cc2)NC(=O)[C@@H]2C[C@@H](O)CN2C(=O)[C@H]([C@@H](C)O)NC1=O [caspofungin] (first compound 12.5 µM),0.26 ± 0.0083,0.181 ± 0.006
CC(C)c1nc(CN(C)C(=O)N[C@H](C(=O)N[C@@H](Cc2ccccc2)C[C@H](O)[C@H](Cc2ccccc2)NC(=O)OCc2cncs2)C(C)C)cs1 [ritonavir] + C[C@@H]1[C@H](O)[C@@H](C)/C=C/C=C/C=C/C=C/C=C/C=C/C=C/[C@H](O[C@@H]2O[C@H](C)[C@@H](O)[C@H](N)[C@@H]2O)C[C@@H]2O[C@](O)(C[C@@H](O)C[C@@H](O)[C@H](O)CC[C@@H](O)C[C@@H](O)CC(=O)O[C@H]1C)C[C@H](O)[C@H]2C(=O)O [amphotericin B] (first compound 12.5 µM),0.246 ± 0.0053,0.146 ± 0.0034
Cc1c(O)cccc1C(=O)N[C@@H](CSc1ccccc1)[C@H](O)CN1C[C@H]2CCCC[C@H]2C[C@H]1C(=O)NC(C)(C)C [nelfinavir] + OC(Cn1cncn1)(Cn1cncn1)c1ccc(F)cc1F [fluconazole] (first compound 12.5 µM),0.255 ± 0.0099,0.121 ± 0.018
COC(=O)C[C@H](NC(=O)[C@H](C)NC(=O)[C@@H](NC(=O)OCc1ccccc1)C(C)C)C(=O)CF + OC(Cn1cncn1)(Cn1cncn1)c1ccc(F)cc1F [fluconazole] (first compound 12.5 µM),0.283 ± 0.0098,0.12 ± 0.0089
NC(N)=NCCC[C@H](NC(=O)[C@@H]1CCCN1C(=O)[C@H](N)Cc1ccccc1)C(=O)CCl + C[C@@H]1[C@H](O)[C@@H](C)/C=C/C=C/C=C/C=C/C=C/C=C/C=C/[C@H](O[C@@H]2O[C@H](C)[C@@H](O)[C@H](N)[C@@H]2O)C[C@@H]2O[C@](O)(C[C@@H](O)C[C@@H](O)[C@H](O)CC[C@@H](O)C[C@@H](O)CC(=O)O[C@H]1C)C[C@H](O)[C@H]2C(=O)O [amphotericin B] (first compound 12.5 µM),0.291 ± 0.0073,0.213 ± 0.0082
CC(C)C[C@H](NP(=O)(O)O[C@@H]1O[C@@H](C)[C@H](O)[C@@H](O)[C@H]1O)C(=O)N[C@@H](Cc1c[nH]c2ccccc12)C(=O)O [Phosphoramidon] + C[C@@H]1[C@H](O)[C@@H](C)/C=C/C=C/C=C/C=C/C=C/C=C/C=C/[C@H](O[C@@H]2O[C@H](C)[C@@H](O)[C@H](N)[C@@H]2O)C[C@@H]2O[C@](O)(C[C@@H](O)C[C@@H](O)[C@H](O)CC[C@@H](O)C[C@@H](O)CC(=O)O[C@H]1C)C[C@H](O)[C@H]2C(=O)O [amphotericin B] (first compound 12.5 µM),0.28 ± 0.0089,0.211 ± 0.0094

# Reference: the supplement of paper PMC7261846
